# About 7,900 targets were measured; listed, in parts, are those with a hit and a random draw of the rest. About 0.6% of all pairs of compound and target were hits. Unmarked numbers belong to inactive results.
# How the values were obtained:
# Test in all cases: log2 fold change, soluble protein after heating vs DMSO (PISA); higher = thermal stabilisation; K562 cells, 10 uM, 30 min; active = over 0.2 and 3.5 SD of the protein, either way, in both replicates (recomputed)
# [1] = compound: CN1CCN(CCOc2cc(OC3CCOCC3)c3c(Nc4c(Cl)ccc5c4OCO5)ncnc3c2)CC1 [saracatinib]
# In short: (§1)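 Aliquots of K562 cells (2×10^6 cells/mL) treated with 10 μM compound for 30 min were heated for 3 min over 48°C-58°C. After pooling and extraction in PBS with 0.5% NP-40 at 4°C, soluble protein from a 21,000xg, 90 min spin was quantified by TMTpro 16plex LC-MS/MS with channel sums equalised. Thermal stability is expressed against control samples, from duplicates, as a log2 fold change.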
# [2] = compound: CN1CCN(c2nc(C3=C(c4c[nH]c5ccccc45)C(=O)NC3=O)c3ccccc3n2)CC1 [sotrastaurin]
# In short: as §1
# [3] = compound: CN1CC[C@H](c2c(O)cc(O)c3c(=O)cc(-c4ccccc4Cl)oc23)[C@H](O)C1 [alvocidib]
# In short: as §1
# [4] = compound: CN1CCc2c(c3ccccc3n2Cc2ccc(C(=O)NO)cc2)C1 [Tubastatin A]
# In short: as §1
# [5] = compound: CNC(=O)C1=CC=CC=C1NC2=NC(=NC=C2Cl)NC3=C(C=C(C=C3)N4CCOCC4)OC
# In short: as §1
# [6] = compound: CNC(=O)c1ccc(Nc2ncc(C(F)(F)F)c(NCc3nccnc3N(C)S(C)(=O)=O)n2)cc1 [defactinib]
# In short: as §1
# [7] = compound: CNCc1ccc(-c2[nH]c3cc(F)cc4c3c2CCNC4=O)cc1 [rucaparib]
# In short: as §1
# [8] = compound: CNc1nc(-c2ccc3c(N)n[nH]c3c2)cc(N2C[C@@H](C(=O)NC3CCCCC3)CC[C@H]2C)n1
# In short: as §1
# [9] = compound: COC(=O)N[C@@H](C)CNc1nccc(-c2cn(C(C)C)nc2-c2cc(Cl)cc(NS(C)(=O)=O)c2F)n1 [encorafenib]
# In short: as §1
# [10] = compound: COC(=O)[C@H](CCSC)NC(=O)C1=C(C=C(C=C1)NC[C@H](CS)N)C2=CC=CC=C2
# In short: as §1
# UniProt P46020, sequence (P46020 whole entry, looked up): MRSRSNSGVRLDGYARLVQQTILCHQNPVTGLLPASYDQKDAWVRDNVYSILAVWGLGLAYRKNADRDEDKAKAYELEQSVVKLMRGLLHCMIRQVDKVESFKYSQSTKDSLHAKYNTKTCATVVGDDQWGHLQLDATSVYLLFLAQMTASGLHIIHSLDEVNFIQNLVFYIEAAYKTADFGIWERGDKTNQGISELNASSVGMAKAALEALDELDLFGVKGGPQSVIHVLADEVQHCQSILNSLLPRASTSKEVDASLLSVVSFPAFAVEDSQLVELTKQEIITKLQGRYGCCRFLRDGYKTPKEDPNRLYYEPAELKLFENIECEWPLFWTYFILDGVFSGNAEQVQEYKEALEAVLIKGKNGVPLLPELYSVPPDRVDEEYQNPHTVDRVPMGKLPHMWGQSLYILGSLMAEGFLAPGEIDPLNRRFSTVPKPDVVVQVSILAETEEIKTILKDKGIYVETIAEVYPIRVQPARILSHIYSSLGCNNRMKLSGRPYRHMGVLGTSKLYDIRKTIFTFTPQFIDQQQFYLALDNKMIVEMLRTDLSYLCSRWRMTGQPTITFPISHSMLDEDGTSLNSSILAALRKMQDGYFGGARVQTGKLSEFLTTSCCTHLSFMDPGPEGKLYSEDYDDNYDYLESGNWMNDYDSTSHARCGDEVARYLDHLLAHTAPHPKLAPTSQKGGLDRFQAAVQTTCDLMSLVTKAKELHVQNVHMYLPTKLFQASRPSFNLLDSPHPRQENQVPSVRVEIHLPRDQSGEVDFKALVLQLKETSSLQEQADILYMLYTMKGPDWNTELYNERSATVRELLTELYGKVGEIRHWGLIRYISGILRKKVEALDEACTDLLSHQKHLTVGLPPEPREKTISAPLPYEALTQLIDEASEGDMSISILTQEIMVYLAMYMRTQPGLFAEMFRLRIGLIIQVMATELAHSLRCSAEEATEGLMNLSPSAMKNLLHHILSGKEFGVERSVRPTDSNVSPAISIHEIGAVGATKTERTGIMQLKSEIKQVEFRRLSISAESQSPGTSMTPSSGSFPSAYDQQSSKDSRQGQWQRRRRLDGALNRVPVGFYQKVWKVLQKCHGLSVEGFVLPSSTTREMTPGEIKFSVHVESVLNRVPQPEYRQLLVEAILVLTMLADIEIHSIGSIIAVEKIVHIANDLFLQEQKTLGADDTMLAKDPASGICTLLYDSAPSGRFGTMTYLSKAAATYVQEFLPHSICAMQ
# UniProt P07205, sequence (P07205 whole entry, looked up): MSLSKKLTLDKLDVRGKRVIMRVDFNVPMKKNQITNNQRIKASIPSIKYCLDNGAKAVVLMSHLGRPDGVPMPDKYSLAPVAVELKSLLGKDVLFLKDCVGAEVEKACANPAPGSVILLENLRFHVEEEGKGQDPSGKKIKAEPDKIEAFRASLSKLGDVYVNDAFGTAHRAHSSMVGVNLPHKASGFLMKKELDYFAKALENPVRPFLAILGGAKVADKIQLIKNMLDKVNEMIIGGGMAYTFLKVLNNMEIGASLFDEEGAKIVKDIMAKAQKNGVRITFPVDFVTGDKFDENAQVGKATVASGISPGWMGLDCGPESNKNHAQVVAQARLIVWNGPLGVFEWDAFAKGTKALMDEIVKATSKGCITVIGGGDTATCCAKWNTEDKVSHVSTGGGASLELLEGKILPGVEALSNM
# UniProt P62191, sequence (P62191 whole entry, looked up): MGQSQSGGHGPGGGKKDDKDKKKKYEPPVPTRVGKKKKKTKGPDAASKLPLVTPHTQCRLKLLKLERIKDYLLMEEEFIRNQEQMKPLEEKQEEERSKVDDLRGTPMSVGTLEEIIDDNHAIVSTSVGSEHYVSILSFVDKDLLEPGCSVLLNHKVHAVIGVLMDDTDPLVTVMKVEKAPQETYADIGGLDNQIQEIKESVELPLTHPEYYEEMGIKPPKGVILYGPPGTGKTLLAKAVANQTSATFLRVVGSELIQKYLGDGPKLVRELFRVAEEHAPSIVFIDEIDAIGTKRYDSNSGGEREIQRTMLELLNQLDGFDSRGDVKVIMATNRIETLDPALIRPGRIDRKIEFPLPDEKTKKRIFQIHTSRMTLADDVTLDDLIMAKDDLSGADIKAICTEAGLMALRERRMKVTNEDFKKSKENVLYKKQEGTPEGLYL
# UniProt P40425, sequence (P40425 whole entry, looked up): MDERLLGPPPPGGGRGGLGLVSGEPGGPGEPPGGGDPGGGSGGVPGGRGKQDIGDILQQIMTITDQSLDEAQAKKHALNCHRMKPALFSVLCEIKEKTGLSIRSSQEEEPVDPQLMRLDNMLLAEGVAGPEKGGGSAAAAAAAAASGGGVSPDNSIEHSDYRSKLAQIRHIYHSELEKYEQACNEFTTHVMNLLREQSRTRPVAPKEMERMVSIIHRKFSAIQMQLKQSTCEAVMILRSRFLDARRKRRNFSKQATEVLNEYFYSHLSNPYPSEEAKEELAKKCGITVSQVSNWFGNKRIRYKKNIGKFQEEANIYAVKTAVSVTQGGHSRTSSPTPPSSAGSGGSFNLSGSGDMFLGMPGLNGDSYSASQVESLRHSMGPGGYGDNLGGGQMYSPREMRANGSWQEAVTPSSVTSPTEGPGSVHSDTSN
# UniProt Q9Y244, sequence (Q9Y244 whole entry, looked up): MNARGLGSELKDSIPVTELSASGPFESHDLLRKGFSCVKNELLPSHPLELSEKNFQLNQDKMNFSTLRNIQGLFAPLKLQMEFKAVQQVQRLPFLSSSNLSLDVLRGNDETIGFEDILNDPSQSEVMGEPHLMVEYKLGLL
# UniProt P62136, sequence (P62136 whole entry, looked up): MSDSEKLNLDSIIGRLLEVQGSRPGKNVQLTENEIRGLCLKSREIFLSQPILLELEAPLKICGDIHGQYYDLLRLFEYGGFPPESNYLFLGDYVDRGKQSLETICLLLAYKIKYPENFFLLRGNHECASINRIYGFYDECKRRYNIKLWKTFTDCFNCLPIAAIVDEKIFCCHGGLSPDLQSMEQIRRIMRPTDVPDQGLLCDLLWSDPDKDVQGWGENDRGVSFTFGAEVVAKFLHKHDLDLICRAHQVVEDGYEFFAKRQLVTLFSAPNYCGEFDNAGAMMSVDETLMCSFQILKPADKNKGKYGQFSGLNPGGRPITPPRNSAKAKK
# UniProt Q15126, sequence (Q15126 whole entry, looked up): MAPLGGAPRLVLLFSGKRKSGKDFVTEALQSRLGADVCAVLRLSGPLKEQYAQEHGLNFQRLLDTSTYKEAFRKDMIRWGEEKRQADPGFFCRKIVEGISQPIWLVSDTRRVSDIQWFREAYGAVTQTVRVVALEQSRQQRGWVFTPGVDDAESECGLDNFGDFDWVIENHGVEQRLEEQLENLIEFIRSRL
# UniProt P05423, sequence (P05423 whole entry, looked up): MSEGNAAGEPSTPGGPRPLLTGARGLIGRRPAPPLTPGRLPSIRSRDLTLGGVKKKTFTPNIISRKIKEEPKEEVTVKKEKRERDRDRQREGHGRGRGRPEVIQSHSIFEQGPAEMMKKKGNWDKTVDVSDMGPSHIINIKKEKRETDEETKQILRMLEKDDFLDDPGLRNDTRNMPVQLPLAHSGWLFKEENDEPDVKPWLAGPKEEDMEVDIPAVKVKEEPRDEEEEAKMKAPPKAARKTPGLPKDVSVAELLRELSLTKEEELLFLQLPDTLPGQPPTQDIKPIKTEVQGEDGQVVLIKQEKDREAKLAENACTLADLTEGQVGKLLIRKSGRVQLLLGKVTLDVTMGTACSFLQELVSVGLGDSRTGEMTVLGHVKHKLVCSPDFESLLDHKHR
# UniProt Q9BZL6, sequence (Q9BZL6 whole entry, looked up): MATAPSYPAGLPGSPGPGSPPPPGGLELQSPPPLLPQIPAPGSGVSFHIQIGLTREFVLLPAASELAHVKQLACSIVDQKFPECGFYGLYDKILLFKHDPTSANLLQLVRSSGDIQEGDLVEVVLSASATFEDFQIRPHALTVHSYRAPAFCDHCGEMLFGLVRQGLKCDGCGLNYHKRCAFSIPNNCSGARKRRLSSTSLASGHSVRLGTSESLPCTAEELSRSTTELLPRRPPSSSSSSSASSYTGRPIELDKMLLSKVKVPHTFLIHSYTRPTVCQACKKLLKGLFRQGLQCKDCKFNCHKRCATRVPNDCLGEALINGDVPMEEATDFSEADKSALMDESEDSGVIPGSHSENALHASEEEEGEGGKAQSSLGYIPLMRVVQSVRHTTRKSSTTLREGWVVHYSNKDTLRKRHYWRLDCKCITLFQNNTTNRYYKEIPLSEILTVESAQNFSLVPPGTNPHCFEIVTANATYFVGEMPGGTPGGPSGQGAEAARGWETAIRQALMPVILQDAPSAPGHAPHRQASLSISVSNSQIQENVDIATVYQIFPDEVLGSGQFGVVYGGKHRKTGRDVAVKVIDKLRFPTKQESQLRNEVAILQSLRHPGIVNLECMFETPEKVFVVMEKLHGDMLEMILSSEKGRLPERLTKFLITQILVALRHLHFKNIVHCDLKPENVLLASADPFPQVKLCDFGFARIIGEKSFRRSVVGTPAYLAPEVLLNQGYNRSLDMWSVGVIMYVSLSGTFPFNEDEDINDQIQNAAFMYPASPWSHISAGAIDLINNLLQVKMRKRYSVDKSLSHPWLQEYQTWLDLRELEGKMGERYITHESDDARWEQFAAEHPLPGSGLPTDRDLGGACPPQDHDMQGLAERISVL
# UniProt P28070, sequence (P28070 whole entry, looked up): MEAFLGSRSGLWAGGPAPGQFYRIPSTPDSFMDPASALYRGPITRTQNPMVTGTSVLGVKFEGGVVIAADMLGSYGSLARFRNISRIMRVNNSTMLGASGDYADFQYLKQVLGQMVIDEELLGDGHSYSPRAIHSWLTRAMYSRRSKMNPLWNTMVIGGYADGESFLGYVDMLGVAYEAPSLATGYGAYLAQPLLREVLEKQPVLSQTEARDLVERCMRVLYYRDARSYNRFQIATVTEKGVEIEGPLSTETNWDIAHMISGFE
# UniProt Q96A00, sequence (Q96A00 whole entry, looked up): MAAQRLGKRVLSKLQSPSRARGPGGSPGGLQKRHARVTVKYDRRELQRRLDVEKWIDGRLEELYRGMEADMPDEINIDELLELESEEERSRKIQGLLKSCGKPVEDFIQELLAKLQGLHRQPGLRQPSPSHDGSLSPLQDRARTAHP
Target,log2 fold change [1],log2 fold change [2],log2 fold change [3],log2 fold change [4],log2 fold change [5],log2 fold change [6],log2 fold change [7],log2 fold change [8],log2 fold change [9],log2 fold change [10]
PTTG1IP (UniProt P53801),0.021,-0.03,0.004,-0.085,0.062,-0.011,0.013,-0.246,-0.052,0.129
PPP6R1 (UniProt Q9UPN7),0.058,-0.064,-0.017,-0.08,0.038,-0.058,-0.013,-0.044,0.034,-0.027
PEX13 (UniProt Q92968),-0.067,-0.083,0.022,0.061,-0.061,-0.011,-0.058,0.008,0.047,-0.087
PSMB4 (UniProt P28070),-0.012,0.026,0.078,-0.002,-0.031,0.038,0.019,-0.032,0.011,0.006
PAK4 (UniProt O96013),-0.047,0.098,-0.06,0.005,-0.012,-0.017,-0.067,0,0.085,0.03
POLB (UniProt P06746),-0.21,-0.16,0.195,0.138,0.062,,0.095,0.05,0.031,
PEX11B (UniProt O96011),0.052,-0.009,-0.001,-0.021,0.001,-0.042,-0.006,-0.022,0.024,-0.041
PGGHG (UniProt Q32M88),0.061,-0.014,0.009,0.04,-0.029,0.127,0.02,0.017,-0.086,-0.02
POLR3D (UniProt P05423),0.264,-0.029,0.024,1.53,-0.074,-0.027,,0.425,,-0.08
PELP1 (UniProt Q8IZL8),-0.002,-0.007,-0.066,-0.021,-0.027,-0.082,-0.054,-0.069,-0.012,0.004
PBX2 (UniProt P40425),0.082,-0.023,-0.141,-0.069,-0.022,-0.36,,-0.046,,-0.044
PHKA1 (UniProt P46020),-0.12,0.058,-0.073,-0.256,0.101,,-0.283,0.027,-0.295,
PPP1CA (UniProt P62136),0.036,-0.03,-0.027,-0.024,-0.009,-0.033,-0.008,-0.028,-0.009,0.018
PTGR2 (UniProt Q8N8N7),0.021,0.009,0.015,0.046,-0.052,-0.025,0.007,0.136,-0.107,-0.043
PRKD2 isoform 3 (UniProt Q9BZL6),-0.031,-0.273,0.034,0,-0.242,-0.004,,-0.075,,-0.024
PPP1R14A (UniProt Q96A00),-0.048,-0.027,0.025,0,-0.021,-0.012,-0.023,-0.015,-0.025,-0.004

Target,log2 fold change [1],log2 fold change [2],log2 fold change [3],log2 fold change [4],log2 fold change [5],log2 fold change [6],log2 fold change [7],log2 fold change [8],log2 fold change [9],log2 fold change [10]
PUM1 isoform 3 (UniProt Q14671),-0.01,-0.023,-0.059,0.004,-0.019,-0.078,0.082,-0.039,-0.01,0.001
PI4K2A (UniProt Q9BTU6),0.058,0.041,0.013,-0.008,-0.024,-0.014,-0.027,-0.11,0.057,0.02
PMVK (UniProt Q15126),-0.021,-0.003,-0.032,0.229,-0.051,0.02,,-0.039,,-0.368
PEX5 isoform 4 (UniProt P50542),-0.425,-0.207,-0.088,0.077,0.178,0.006,,0.182,,-0.097
PIP4K2C (UniProt Q8TBX8),-0.049,-0.035,0.54,0.133,0.371,0.527,0.011,-0.042,0.051,-0.113
PDE6D (UniProt O43924),-0.074,0.035,-0.051,0.029,-0.102,-0.043,,0.119,,0.068
PC (UniProt P11498),-0.088,-0.033,-0.005,0.001,-0.023,-0.113,0.043,0.09,-0.044,-0.076
PGK2 (UniProt P07205),-0.196,0.154,0.017,-0.041,,0.037,-0.248,-0.131,-0.056,0.038
POLR2K (UniProt P53803),-0.024,0.032,0.14,-0.031,-0.057,0.034,0.039,-0.047,-0.174,-0.063
POMP (UniProt Q9Y244),0.075,0.035,0.046,-0.067,-0.035,-0.014,-0.013,-0.114,-0.071,0.136
POLR3B (UniProt Q9NW08),-0.056,-0.129,-0.074,-0.045,-0.004,-0.03,-0.032,-0.047,0.039,-0.028
PSPC1 (UniProt Q8WXF1),0.007,-0.062,-0.068,0.041,-0.036,-0.342 (active),0.002,-0.011,0.03,-0.028
PARN (UniProt O95453),-0.013,-0.008,-0.118,-0.017,0.02,-0.141,0.079,-0.022,0.04,0.014
PSMC1 (UniProt P62191),-0.062,-0.022,0.057,-0.009,-0.019,0.083,0.043,0.024,0.022,-0.001
PPT1 (UniProt P50897),-0.007,0.029,0.005,-0.038,0.024,0.024,0.047,-0.019,-0.023,-0.002

# Source: the supplement of paper PMC10849652
